Most compounds without a hit are left out; they make up all but 0.81% or so of the library.
RE007 growth inh – less growth of the S. pombe RE007 Vpr strain; S. pombe RE007 Vpr strain, BacTiter-Glo ATP luminescence, 24 h; Potency, µM (doses to about 92.2 µM), for inactives: at the top dose activity change, negative = less growth, usual class: inhibitors; hit rate 0.21% among 360,000; AID 651644; active = well fitted falling curve with a large enough effect; inconclusive = small, poorly fitted or top-dose-only effect; inactive = no such curve, though single readings can be large or run the other way; also: potency is read from the fitted curve at half-maximal effect; % is scaled to controls: 0 for no effect and ±100 for the full control effect; nearly all actives have a fitted effect of over 50% in size
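Fission yeast RE007 carrying one integrated HIV-1 vpr copy, seeded at OD 0.01 in PMG+AL medium with 23 nL pinned compound. Grown 24 h at 30 degrees; viability read by BacTiter-Glo luminescence after 5 min.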
SARS PLP yeast – SARS-CoV PLP inhibition in yeast. hit rate 0.19% among 330,000. Potency, µM (series often up to 32.9 µM), inactives show at the highest dose activity, positive = growth rescue, actives largely listed as activators. S. cerevisiae expressing SARS-CoV PLpro, growth rescue; calls by dose curve; also: potency is read from the fitted curve at half-maximal effect; 0% is about no effect; nearly all actives have a fitted effect of over 55% in size
Tb PYK inh – T. brucei pyruvate kinase inhibition. Potency, µM (highest dose often 76.8 µM), inactives show at the highest dose activity, negative = inhibition, actives largely listed as inhibitors. Q57TT1. hit rate 0.12% among 410,000. TbPYK enzyme, Kinase-Glo Plus ATP luminescence, 45 min; also: potency is read from the fitted curve at half-maximal effect; % is scaled to controls: 0 for no effect and ±100 for the full control effect; nearly all actives have a fitted effect of over 50% in size
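Luminescence from Kinase-Glo Plus, added after a 45-minute room-temperature reaction, served as the end-point read-out. The enzyme and substrate were preincubated with compound before ADP (130 uM final) initiated turnover. Concentration-effect curves came from normalized qHTS data.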
AMA1 RON2 block – inhibitors of Plasmodium falciparum AMA1-RON2 interaction. hit rate 0.2% among 360,000. AlphaScreen AMA1-biotinylated RON2 peptide binding. Potency, µM (series often up to 58.2 µM), for the others: at the highest dose activity change, negative = inhibition, hits mostly inhibitors;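 also: potency is read from the fitted curve at half-maximal effect; 0% = vehicle wells and -100% = peptide control; nearly all actives have a fitted effect of over 45% in size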
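AMA1 (3D7) with his tag at 25 nM final met compounds first, then biotinylated RON2 peptide at 25 nM; detection used donor plus acceptor beads, 10 µg/mL apiece, read by AlphaScreen after 30 min at room temperature.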
LmPK inh – LmPK (Leishmania mexicana) enzyme inhibition; hit rate 0.37% among 290,000; purified LmPK, Kinase-Glo ATP luminescence, 1 h; Potency, µM (top dose mostly 57.5 µM), for inactives: at the highest dose activity change, negative = inhibition, hits mostly inhibitors; also: potency is read from the fitted curve at half-maximal effect; % is scaled to controls: 0 for no effect and ±100 for the full control effect
Target sequence (Q27686 whole entry, looked up): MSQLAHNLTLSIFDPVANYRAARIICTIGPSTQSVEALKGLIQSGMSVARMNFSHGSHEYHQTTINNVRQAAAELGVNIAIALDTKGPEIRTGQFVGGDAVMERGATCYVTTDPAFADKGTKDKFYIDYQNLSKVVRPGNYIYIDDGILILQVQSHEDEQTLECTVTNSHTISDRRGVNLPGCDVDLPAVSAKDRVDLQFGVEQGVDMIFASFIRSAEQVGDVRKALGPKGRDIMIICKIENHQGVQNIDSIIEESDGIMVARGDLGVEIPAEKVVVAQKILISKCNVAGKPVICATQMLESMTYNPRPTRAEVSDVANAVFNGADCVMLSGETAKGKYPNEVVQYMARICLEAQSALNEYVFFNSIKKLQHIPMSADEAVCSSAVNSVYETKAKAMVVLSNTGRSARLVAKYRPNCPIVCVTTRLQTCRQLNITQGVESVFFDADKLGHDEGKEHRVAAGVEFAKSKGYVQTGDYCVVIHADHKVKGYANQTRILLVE
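Pyruvate kinase activity monitored as ATP production (luciferase luminescence). Conditions: 0.1 nM enzyme, 0.5 mM PEP, 0.1 mM ADP, 1 h, RT; normalized against uninhibited and no-enzyme wells.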
LmPK confirm – Confirms inhibition of Leishmania mexicana pyruvate kinase; hit rate 40% among 150; purified LmPK, Kinase-Glo ATP luminescence, 1 h; Potency, µM (top dose mostly 57.5 µM), inactives show top-dose activity change, negative = inhibition, actives largely listed as inhibitors; AID 2559; shares compounds with LmPK inh;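 active = compounds giving a full or partial concentration-response curve, as inhibitors or activators; inconclusive = weak, top-dose-only or unclear curve responses; inactive = no response at any tested dose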
Active calls of the source: *; u = inconclusive; x = not tested or not shown; [ ] = remark or other dose. Unless noted, calls follow the shape of the dose curve; as a rule, active = well fitted curve in the direction sought with a large enough effect; inconclusive = small, poorly fitted or top-dose-only effect, or another doubt; inactive = no such curve, though single readings can be large; an effect the other way counts as inactive or inconclusive.

SMILES | RE007 growth inh | SARS PLP yeast | Tb PYK inh | AMA1 RON2 block | LmPK inh | LmPK confirm
Cn1cc(Cl)c(C(=O)Nc2nc3ccccc3s2)n1 | -29.0% | -14.5% | -9.6% | -5.8% | 7.94µM* | u
C=C(C)[C@H]1CC=C(C)/C(=N/NC(=O)CNc2ccccc2OC)C1 | -20.6% | 10.0% | 0.8% | 7.9% | -1.6% | 2.2%
COc1cc(/C=N/N2C(C)CCCC2C)cc(OC)c1O (configuration not stated) | 3.8% | -0.6% | -5.1% | -7.4% | 2µM* | u
COc1ccc(C=NNc2nc3ccccc3s2)cc1 | 0.9% | x | -4.6% | 32.8% | x | x
COc1ccc(CN2CC3CC(C2)c2cccc(=O)n2C3)cc1OC (configuration not stated) | 5.3% | -6.4% | -6.0% | 0.0% | 0.1% | x
Cc1cccc(C)c1Nc1cn[nH]c1 | 3.1% | x | -4.2% | 19.1% | x | x
Cc1ccc(-c2noc(-c3ccc(N4CCN(C)CC4)c([N+](=O)[O-])c3)n2)cc1 | x | x | 4.5% | x | x | x
Cc1ccc(C)c(NC(=O)CN(C)C(=O)c2cc3ccccc3oc2=O)c1 | 2.0% | 0.9% | 0.0% | 4.3% | x | x
N/C(=N\OC(=O)c1ccccc1)c1ccccn1 | u | -5.9% | u | -8.4% | 4.47µM* | 8.19µM*
O=C(OCc1c(F)cccc1Cl)c1cnc(Cl)c(Cl)c1 | -6.4% | -1.0% | 0.1% | 5.2% | -5.7% | x
O=[N+]([O-])c1cccc(COc2cccc(CN3CCCCC3)c2)c1 | -19.0% | x | -0.3% | -9.7% | x | x
Cc1ccccc1-n1cc(-c2ccccc2)nc1SCC(=O)Nc1ccc(F)cc1 | x | x | 0.0% | x | x | x
O=C(CSCc1ccc(Br)cc1)NC1CC1 | -17.1% | 15.3% | 5.0% | 5.3% | 2.6% | x
Cc1ccccc1NC(=O)COC(=O)c1cc[n+]([O-])cc1 | 2.0% | -1.5% | -1.8% | 13.1% | x | x
O=C(NCc1ccc(F)cc1)N1CCc2ccccc2C1 | 28.5% | -4.2% | 0.9% | 14.0% | -6.0% | x
Fc1ccc(-c2n[nH]c(=S)n2Cc2ccccc2)cc1 | 11.6% | 0.8% | u | 68.7% | -26.6% | x
COC(=O)COc1ccc(/C=C2/SC(=O)N(CC(=O)N3CCCC3)C2=O)cc1Br | -4.2% | 1.6% | 0.4% | 14.2% | -5.4% | 4.2%
Cc1csc(-c2nc3ccccc3n2C(C(=O)Nc2c(C)cccc2C)C2CC2)c1 (configuration not stated) | -10.0% | x | x | 5.0% | x | x
CCN1C(=O)C2(SC(NC(C)=O)=NN2C(C)=O)c2cc(C)ccc21 (configuration not stated) | -6.3% | -1.9% | 3.7% | 5.9% | -2.3% | 1.9%
COc1ccc(N(C(=O)COc2ccc(C)cc2)S(=O)(=O)c2ccc(C)cc2)cc1 | 0.1% | 12.9% | 5.7% | -2.9% | -0.6% | x
O=C(Nc1nc2ccccc2[nH]1)c1ccc(Cl)cc1 | u | 1.0% | -14.6% | 78.7% | -16.4% | x
CCOc1cc(NCc2ccccc2)c2ncn(C(C)C)c2c1 | -26.1% | x | -6.4% | 25.1µM* | x | x
CCCCCCC(=O)N(O)C1CC(=O)N(c2ccc(C)cc2)C1=O (configuration not stated) | 0.0%[3.69 µM] | -47.5% | x | 16.4% | -1.5% | x
Cc1cc(NC(=O)CSc2nnc(-c3ccco3)o2)no1 | -5.8% | x | 2.8% | 28.2µM* | 5.5% | x
O=C1NC(Cc2ccc(O)cc2)c2nc3ccc(F)cc3c(=O)n2-c2cc(Cl)ccc21 (configuration not stated) | 6.2% | x | 0.1% | 0.0% | x | x
SMILES | RE007 growth inh | SARS PLP yeast | Tb PYK inh | AMA1 RON2 block | LmPK inh | LmPK confirm
O=C(O)/C=C\C(=O)Nc1ccccc1C#Cc1ccc(Br)cc1 | 44.7µM* | -29.3% | 8.3% | 1.0% | 1.3% | x
CC(C)OCCCn1c(SCc2ccccc2C#N)nc2c(sc3ccccc32)c1=O | x | x | -11.3% | x | x | x
CC(C)NC(=O)C1(C)CSCC(=O)N1Cc1ccco1 (configuration not stated) | 0.0% | x | x | 24.0% | x | x
CCNC(=S)N/N=C/c1cc(C)n(-c2ccc(Cl)cc2)c1C | 11.1% | -3.7% | -3.2% | 12.1% | 7.3% | x
Cc1ccc(S(=O)(=O)N2CCN(c3nc(-c4cccs4)nc4ccccc34)CC2)cc1 | x | x | -7.5% | x | x | x
CN(C)CC[C@@](O)(c1ccccc1)c1ccccc1Cl | x | x | -10.0% | x | x | x
CN(C)c1nc2c(c(N)nn2-c2ccc(Cl)cc2)c(=O)o1 | 0.3% | 3.1% | -4.3% | -1.4% | 0.3% | 4.8%
CC1(C)CC2CC(C)(CN2C(=O)c2cc(-c3ccc(O)cc3)on2)C1 (configuration not stated) | u | -10.0% | 1.4% | 3.8% | 2.7% | x
C=C(C)C1CC=C(C)/C(=N\NC(=O)CNc2cccc3ccccc23)C1 (configuration not stated) | -1.9% | u | 3.3% | 11.5% | -3.2% | x
Cc1ccc(-n2[nH]c(C)c(/C=N/c3ccccn3)c2=O)cc1 | u | -20.2% | 2.6% | 3.0% | -19.6% | u
Cc1cccc(CNc2ncnc3ccc(-c4cccc(Cl)c4)cc23)c1 | x | 0.3% | x | x | x | x
COc1ccc(N2c3ccccc3CN(Cc3ccccc3)CC2Cc2cc(OC)c(OC)c(OC)c2)cc1 (configuration not stated) | -0.1% | x | 0.4% | 11.2µM* | x | x
c1ccc2c(c1)Cn1c-2nc2ccccc21 | u | -24.0% | u | 5.9% | 14.1µM* | x
CCc1ccc(NC(=O)Cn2ncc3c(C)n(Cc4cccc(Cl)c4)c(C)c3c2=O)cc1 | x | x | 0.5% | x | x | x
O=C(O)C[CH2][Ge](=[O])[O][Ge](=[O])[CH2]CC(=O)O | x | x | 5.7% | x | x | x
COc1cc(Cl)c(C)cc1NC(=O)COC(=O)c1cc[n+]([O-])cc1 | 19.3% | -0.6% | 1.8% | 5.5% | 2.82µM* | 2.6%
CN(Cc1ccon1)Cc1cn(C)nc1-c1ccc2c(c1)OCCO2 | -11.6% | 1.6% | -0.9% | 29.9% | 5.9% | -5.1%
CCOC(=O)C1=C(C)NC(C)=C(C(=O)OC)C1c1cccc([N+](=O)[O-])c1 (configuration not stated) | 2.9%[18.4 µM] | 5.9% | -5.5% | -10.6% | 6.0% | x
Cn1c(-c2ccc(Br)o2)nc2ccccc21 | u | -6.2% | u | -10.0% | 7.94µM* | 20.6µM*
COc1cccc(/C=N/NC(=O)c2ccoc2C)c1O | -13.3% | 0.6% | -12.9% | 106.6% | 7.94µM* | 18.3µM*
CCOc1ccc(C(=O)O/N=C(\N)c2ccccn2)cc1 | u | -17.2% | 12.6µM* | 31.8% | u | 6.51µM*
